The target of assay [1] is human Dual Specificity Protein Phosphatase 3 (DUSP3), DUSP3 (gene 1845) (UniProt P51452). Nature of the assay: NVS_ENZ_hDUSP3: NovaScreen (NVS) Enzymatic Assay for human Dual Specificity Protein Phosphatase 3 (DUSP3) (AID 2283152).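 Also: phosphatase activity of recombinant human DUSP3 on a fluorogenic substrate without cells.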 The method, boiled down:
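Cell-free fluorescence-intensity enzyme activity assay with recombinant protein and substrate; loss of signal fitted relative to DMSO baseline. Primary screen in duplicate at 25 uM, actives then run in concentration series; measured 0 h after dosing.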

For assay [2], the target named is human Epidermal Growth Factor Receptor (EGFR), EGFR (gene 1956) (UniProt P00533). The assay is described as follows: NVS_ENZ_hEGFR: NovaScreen (NVS) Enzymatic Assay for human Epidermal Growth Factor Receptor (EGFR) (AID 2283151). How it is done:
(§1) NVS_ENZ_hEGFR is a biochemical, single-readout assay that uses extracted gene-proteins in a cell-free assay. Measurements were taken 1 hour after chemical dosing in a 384-well plate.NVS_ENZ_hEGFR is one of one assay component(s) measured or calculated from the NVS_ENZ_hEGFR assay. It is designed to make measurements of enzyme activity, a form of enzyme reporter, as detected with fluorescence intensity signals by Fluorescence and electrophoretic mobility shift technology.Data from the assay component NVS_ENZ_hEGFR was analyzed into 1 assay endpoint. This assay endpoint, NVS_ENZ_hEGFR, was analyzed in the positive analysis fitting direction relative to DMSO as the negative control and baseline of activity. Using a type of enzyme reporter, loss-of-signal activity can be used to understand changes in the enzymatic activity as they relate to the gene EGFR. Furthermore, this assay endpoint can be referred to as a primary readout, because this assay has produced multiple assay endpoints where this one serves a enzymatic activity function. To generalize the intended target to other relatable targets, this assay endpoint is annotated to the kinase intended target family, where the subfamily is receptor tyrosine kinase.
Binding assays used specific radioligands (tritiated, iodinated) with non-radioactive competitive displacement ligands in agonist or antagonist protocols (as indicated) and various reference compounds and inhibitors to titrate specific binding to receptors and transporters. Most enzyme assays (CYPs, kinases, phosphatases, proteases, HDACs) used recombinant protein and specific substrates (fluorescence mostly, some colorimetric and radioactive) and inhibitors, followed by a biochemical separation of substrate and product. All assays for the biochemical HTS were initially run in duplicate at a single concentration (10 uM for CYP450 assays and 25 uM for all others). Assay-chemical combinations meeting a pre-defined threshold (e.g., 30% inhibition and other criteria defined below) were then run in singleton concentration-response format with maximum concentration of 20 uM for CYPs and 50 uM for all others. Each assay was run with positive and negative controls, and concurrent controls on every plate. The follow-up (secondary) screen tested active chemical-pairs in concentration series, as well as a few additional assays not tested in the primary screen, some selected negative inactives, and several cases re-run in the concentration series for confirmatory purposes.

Assay [3] addresses human Esterase Plasma (ES), BCHE (gene 590) (UniProt P06276). Nature of the assay: NVS_ENZ_hES: NovaScreen (NVS) Enzymatic Assay for human Esterase Plasma (ES) (AID 2283157). The gist of the method:
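Human plasma-derived enzyme, cell-free, colorimetric readout at 0.25 h. Primary screen 25 uM in duplicate; hits (e.g. ≥30% inhibition) rerun singleton up to 50 uM. DMSO = negative control/baseline.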

Assay [4] addresses human Fibroblast Growth Factor Receptor 1 (FGFR1), FGFR1 (gene 2260) (UniProt P11362). The assay is described as follows: NVS_ENZ_hFGFR1: NovaScreen (NVS) Enzymatic Assay for human Fibroblast Growth Factor Receptor 1 (FGFR1) (AID 2283159).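 As to AC50: hits lower the signal so potencies describe inhibitors of the kinase.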 The gist of the method: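 Cell-free recombinant kinase with fluorescent substrate, product separated by electrophoretic mobility shift; read 1 hour after dosing, loss of signal relative to DMSO. Initial screen in duplicate at 25 uM, actives followed in concentration series.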

Assay [5] addresses human Ephrin type-A Receptor 1 (EphA1), EPHA1 (gene 2041) (UniProt P21709). The assay is described as follows: NVS_ENZ_hEphA1: NovaScreen (NVS) Enzymatic Assay for human Ephrin type-A Receptor 1 (EphA1) (AID 2283158).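 Also: activity is signal loss versus DMSO meaning EphA1 kinase inhibition.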 The method, boiled down: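 Fluorescent substrate conversion, resolved by mobility-shift separation, measured 1 hour post-dosing using recombinant enzyme; signal loss relative to DMSO baseline. Single-concentration duplicates at 25 uM preceded singleton concentration series topping at 50 uM.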

Assay [6] deals with human Casein Kinase 1-delta (CK1D), CSNK1D (gene 1453) (UniProt P48730). Nature of the assay: NVS_ENZ_hCK1D: NovaScreen (NVS) Enzymatic Assay for human Casein Kinase 1-delta (CK1D) (AID 2283148). The method, boiled down:
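Recombinant human CK1-delta, cell-free; fluorescent substrate with electrophoretic mobility-shift separation of product, read 1 h after dosing. Single 25 uM duplicate screen, then concentration-response up to 50 uM; loss of signal vs DMSO.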

The next assay concerns the target CDK2 (gene 1017) (UniProt P24941). The assay is described as follows: NVS_ENZ_hCDK2: NovaScreen (NVS) Enzymatic Assay for human Cyclin-Cependent Kinase 2 (CDK2) (AID 2283144). The gist of the method:
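Compounds screened in duplicate at 25 uM, then in singleton concentration-response to a maximum of 50 uM, against recombinant CDK2; kinase activity read 1 hr after dosing by fluorescence with mobility-shift separation of substrate and product.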

In assay [7] the target is human Colony Stimulating Factor 1 Receptor (CSF1R), CSF1R (gene 1436) (UniProt P07333). Nature of the assay: NVS_ENZ_hCSF1R: NovaScreen (NVS) Enzymatic Assay for human Colony Stimulating Factor 1 Receptor (CSF1R) (AID 2283150). On the procedure:
as §1, with “NVS_ENZ_hCSF1R” for “NVS_ENZ_hEGFR”, “plate.NVS_ENZ_hCSF1R” for “plate.NVS_ENZ_hEGFR”, “NVS_ENZ_hCSF1R,” for “NVS_ENZ_hEGFR,”, “CSF1R.” for “EGFR.”
Binding assays used specific radioligands (tritiated, iodinated) with non-radioactive competitive displacement ligands in agonist or antagonist protocols (as indicated) and various reference compounds and inhibitors to titrate specific binding to receptors and transporters. Most enzyme assays (CYPs, kinases, phosphatases, proteases, HDACs) used recombinant protein and specific substrates (fluorescence mostly, some colorimetric and radioactive) and inhibitors, followed by a biochemical separation of substrate and product. All assays for the biochemical HTS were initially run in duplicate at a single concentration (10 uM for CYP450 assays and 25 uM for all others). […]

Assay [8] concerns the target human Elastase, ELANE (gene 1991) (UniProt P08246). Nature of the assay: NVS_ENZ_hElastase: NovaScreen (NVS) Enzymatic Assay for human Elastase (AID 2283153). On the procedure:
NVS_ENZ_hElastase is a biochemical, single-readout assay that uses extracted gene-proteins from Human neutrophils in a cell-free assay. Measurements were taken 1.5 hours after chemical dosing in a 96-well plate.NVS_ENZ_hElastase is one of one assay component(s) measured or calculated from the NVS_ENZ_hElastase assay. It is designed to make measurements of enzyme activity, a form of enzyme reporter, as detected with absorbance signals by Spectrophotometry technology.Data from the assay component NVS_ENZ_hElastase was analyzed into 1 assay endpoint. This assay endpoint, NVS_ENZ_hElastase, was analyzed in the positive analysis fitting direction relative to DMSO as the negative control and baseline of activity. Using a type of enzyme reporter, loss-of-signal activity can be used to understand changes in the enzymatic activity as they relate to the gene ELANE. Furthermore, this assay endpoint can be referred to as a primary readout, because this assay has produced multiple assay endpoints where this one serves a enzymatic activity function. To generalize the intended target to other relatable targets, this assay endpoint is annotated to the protease intended target family, where the subfamily is serine protease. […]

Assay [9] concerns the target human Ephrin type-A Receptor 2 (EphA2), EPHA2 (gene 1969) (UniProt P29317). The assay is described as follows: NVS_ENZ_hEphA2: NovaScreen (NVS) Enzymatic Assay for human Ephrin type-A Receptor 2 (EphA2) (AID 2283155). The gist of the method:
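Enzyme activity of recombinant EphA2 read by fluorescence after mobility-shift separation, 1 h after dosing. Chemicals first tested at 25 uM (duplicate); those passing threshold run as concentration series, top 50 uM, single replicate, relative to DMSO.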

Records with an inconclusive call do not appear. Active and inactive are the calls of the source. The calls were made as follows: active = hit-call score of the fitted dose curve at least 0.9, where 1 is the maximum; inconclusive = response in the unintended direction; inactive = score below 0.9.

human Ephrin type-A Receptor 1 (EphA1), EPHA1 (gene 2041), sequence (P21709 whole entry, looked up): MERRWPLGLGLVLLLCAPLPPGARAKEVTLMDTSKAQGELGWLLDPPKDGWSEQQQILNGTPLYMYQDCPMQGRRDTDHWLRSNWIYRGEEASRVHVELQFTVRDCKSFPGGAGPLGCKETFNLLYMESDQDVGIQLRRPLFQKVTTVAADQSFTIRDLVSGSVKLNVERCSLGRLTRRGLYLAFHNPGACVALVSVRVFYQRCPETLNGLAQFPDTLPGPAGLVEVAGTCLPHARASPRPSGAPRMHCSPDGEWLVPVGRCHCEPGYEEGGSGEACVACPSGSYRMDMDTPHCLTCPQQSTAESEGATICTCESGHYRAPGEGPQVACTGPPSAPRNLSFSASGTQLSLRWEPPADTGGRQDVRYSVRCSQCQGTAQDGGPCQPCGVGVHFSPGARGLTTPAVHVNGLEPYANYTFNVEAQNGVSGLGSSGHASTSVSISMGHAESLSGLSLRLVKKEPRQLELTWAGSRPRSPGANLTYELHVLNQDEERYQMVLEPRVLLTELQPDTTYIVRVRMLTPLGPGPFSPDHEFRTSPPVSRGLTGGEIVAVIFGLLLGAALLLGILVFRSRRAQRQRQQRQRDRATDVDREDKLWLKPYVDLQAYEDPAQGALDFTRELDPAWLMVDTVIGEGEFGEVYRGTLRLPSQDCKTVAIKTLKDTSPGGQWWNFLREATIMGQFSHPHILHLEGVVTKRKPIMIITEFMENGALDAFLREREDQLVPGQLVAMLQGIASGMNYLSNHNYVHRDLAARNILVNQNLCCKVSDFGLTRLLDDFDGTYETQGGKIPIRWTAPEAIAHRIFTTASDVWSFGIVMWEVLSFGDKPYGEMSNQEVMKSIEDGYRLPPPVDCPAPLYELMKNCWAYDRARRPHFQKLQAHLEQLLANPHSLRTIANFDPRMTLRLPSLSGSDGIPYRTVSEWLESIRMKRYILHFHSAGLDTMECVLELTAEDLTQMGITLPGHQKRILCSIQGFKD
human Dual Specificity Protein Phosphatase 3 (DUSP3), DUSP3 (gene 1845), sequence (P51452 whole entry, looked up): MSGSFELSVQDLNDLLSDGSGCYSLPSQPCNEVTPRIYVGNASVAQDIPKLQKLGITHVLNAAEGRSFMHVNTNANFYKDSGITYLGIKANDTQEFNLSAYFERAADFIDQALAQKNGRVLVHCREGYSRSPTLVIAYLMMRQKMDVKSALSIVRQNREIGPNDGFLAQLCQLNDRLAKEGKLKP
human Fibroblast Growth Factor Receptor 1 (FGFR1), FGFR1 (gene 2260), sequence (P11362 whole entry, looked up): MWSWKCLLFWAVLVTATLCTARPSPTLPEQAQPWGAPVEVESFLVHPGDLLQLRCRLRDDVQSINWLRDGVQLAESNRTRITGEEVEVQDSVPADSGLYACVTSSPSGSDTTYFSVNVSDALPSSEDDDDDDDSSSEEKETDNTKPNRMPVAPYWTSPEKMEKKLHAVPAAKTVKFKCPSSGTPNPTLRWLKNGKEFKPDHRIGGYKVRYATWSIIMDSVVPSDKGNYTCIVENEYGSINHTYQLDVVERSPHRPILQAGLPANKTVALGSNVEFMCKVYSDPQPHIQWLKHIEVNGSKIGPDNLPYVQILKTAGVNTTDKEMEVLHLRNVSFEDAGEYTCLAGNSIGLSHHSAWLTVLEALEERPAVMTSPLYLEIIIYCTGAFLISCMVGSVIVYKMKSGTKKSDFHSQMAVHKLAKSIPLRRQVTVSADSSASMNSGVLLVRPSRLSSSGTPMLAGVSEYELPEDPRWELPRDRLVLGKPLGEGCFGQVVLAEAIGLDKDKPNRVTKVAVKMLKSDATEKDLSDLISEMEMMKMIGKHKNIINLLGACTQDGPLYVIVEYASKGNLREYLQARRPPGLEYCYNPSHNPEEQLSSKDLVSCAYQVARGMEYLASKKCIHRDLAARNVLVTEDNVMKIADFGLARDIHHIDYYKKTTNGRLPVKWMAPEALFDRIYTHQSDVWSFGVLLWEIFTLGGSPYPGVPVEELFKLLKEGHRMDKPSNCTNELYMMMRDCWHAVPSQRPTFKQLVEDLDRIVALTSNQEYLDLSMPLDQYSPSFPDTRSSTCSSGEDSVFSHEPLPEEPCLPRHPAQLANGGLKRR
human Epidermal Growth Factor Receptor (EGFR), EGFR (gene 1956), sequence (P00533 whole entry, looked up): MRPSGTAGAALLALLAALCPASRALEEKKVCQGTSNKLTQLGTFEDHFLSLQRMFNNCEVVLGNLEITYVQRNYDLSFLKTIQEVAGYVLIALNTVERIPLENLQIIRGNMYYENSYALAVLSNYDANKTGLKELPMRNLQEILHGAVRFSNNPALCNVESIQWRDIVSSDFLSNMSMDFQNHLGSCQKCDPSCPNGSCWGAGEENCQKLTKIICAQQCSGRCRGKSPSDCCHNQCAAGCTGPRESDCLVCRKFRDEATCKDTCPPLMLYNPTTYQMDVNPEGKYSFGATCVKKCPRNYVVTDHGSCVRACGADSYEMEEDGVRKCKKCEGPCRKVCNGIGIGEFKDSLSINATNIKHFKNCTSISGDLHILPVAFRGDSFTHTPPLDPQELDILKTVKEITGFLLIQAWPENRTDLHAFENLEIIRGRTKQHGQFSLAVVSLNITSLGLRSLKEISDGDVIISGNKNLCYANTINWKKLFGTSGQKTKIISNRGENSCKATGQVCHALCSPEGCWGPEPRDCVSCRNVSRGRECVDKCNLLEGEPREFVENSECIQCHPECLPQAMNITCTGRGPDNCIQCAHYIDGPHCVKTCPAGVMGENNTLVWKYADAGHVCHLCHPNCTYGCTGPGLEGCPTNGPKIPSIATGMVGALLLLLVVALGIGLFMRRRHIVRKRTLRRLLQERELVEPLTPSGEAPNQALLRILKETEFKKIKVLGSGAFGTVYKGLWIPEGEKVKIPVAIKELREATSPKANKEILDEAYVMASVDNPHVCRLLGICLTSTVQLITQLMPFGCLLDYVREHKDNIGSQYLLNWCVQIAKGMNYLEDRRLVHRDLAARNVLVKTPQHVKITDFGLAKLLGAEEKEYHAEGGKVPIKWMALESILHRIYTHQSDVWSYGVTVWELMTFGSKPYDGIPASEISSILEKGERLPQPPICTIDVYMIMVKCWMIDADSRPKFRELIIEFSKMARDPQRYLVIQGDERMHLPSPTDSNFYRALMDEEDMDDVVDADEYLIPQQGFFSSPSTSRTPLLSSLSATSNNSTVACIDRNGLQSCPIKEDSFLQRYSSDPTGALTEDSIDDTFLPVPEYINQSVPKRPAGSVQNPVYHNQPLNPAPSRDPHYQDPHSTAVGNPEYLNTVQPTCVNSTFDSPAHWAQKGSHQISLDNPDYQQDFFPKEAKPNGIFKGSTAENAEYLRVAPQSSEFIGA
human Esterase Plasma (ES), BCHE (gene 590), sequence (P06276 whole entry, looked up): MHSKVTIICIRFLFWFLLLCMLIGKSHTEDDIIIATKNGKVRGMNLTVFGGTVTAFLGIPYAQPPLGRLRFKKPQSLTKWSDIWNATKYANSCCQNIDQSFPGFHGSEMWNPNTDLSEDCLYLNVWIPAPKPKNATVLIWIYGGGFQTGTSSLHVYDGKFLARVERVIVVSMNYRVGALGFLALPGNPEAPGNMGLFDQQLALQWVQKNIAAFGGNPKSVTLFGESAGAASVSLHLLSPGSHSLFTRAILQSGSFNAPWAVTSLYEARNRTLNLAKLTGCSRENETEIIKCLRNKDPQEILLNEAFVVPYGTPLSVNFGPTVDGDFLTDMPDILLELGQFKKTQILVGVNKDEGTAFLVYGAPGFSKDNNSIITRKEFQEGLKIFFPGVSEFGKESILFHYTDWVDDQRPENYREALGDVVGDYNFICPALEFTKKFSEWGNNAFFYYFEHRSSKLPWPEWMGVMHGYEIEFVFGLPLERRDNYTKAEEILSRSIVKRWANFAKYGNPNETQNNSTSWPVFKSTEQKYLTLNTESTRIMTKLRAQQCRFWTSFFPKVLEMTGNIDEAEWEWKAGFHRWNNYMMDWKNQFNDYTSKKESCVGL
human Casein Kinase 1-delta (CK1D), CSNK1D (gene 1453), sequence (P48730 whole entry, looked up): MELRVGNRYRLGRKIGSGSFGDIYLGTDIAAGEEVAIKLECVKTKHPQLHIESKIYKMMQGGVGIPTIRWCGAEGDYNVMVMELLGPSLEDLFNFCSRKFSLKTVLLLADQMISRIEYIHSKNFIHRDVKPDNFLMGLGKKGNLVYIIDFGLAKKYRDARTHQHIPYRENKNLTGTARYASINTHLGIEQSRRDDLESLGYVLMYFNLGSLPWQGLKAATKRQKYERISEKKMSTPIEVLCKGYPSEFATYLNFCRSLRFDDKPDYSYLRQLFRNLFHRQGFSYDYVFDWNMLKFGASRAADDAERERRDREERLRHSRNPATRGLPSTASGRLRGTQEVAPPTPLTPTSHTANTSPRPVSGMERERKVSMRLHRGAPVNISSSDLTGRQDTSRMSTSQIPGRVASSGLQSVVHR
human Elastase, ELANE (gene 1991), sequence (P08246 whole entry, looked up): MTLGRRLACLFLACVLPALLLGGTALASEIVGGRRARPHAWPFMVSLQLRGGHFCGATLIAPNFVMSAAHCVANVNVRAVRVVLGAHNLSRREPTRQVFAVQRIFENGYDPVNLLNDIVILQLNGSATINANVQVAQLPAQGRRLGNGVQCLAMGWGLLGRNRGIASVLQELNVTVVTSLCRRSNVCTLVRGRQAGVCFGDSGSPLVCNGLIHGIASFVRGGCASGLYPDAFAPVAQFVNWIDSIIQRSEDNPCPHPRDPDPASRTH

Consider `CCOP(=S)(OCC)SCn1nnc2ccccc2c1=O`, for which, in assay [1], the AC50 is 19.6 µM (active).

With `O=P1(N(CCCl)CCCl)NCCCO1` (stereo not drawn), the call in [2], in [3] and in [4] was inactive.

For the molecule `ClC(Cl)(Cl)c1ccccc1`, the outcome in assay [4] was inactive.

For `CC(Cl)(Cl)C(=O)O`, the call in assay [5] was inactive.

Regarding `CCOP(=S)(OCC)SCSc1ccc(Cl)cc1`, the AC50 in [1] is 17.3 µM (active).

As for `O=[N+]([O-])c1ccccc1`, the molecule was classed as inactive in [6] and in assay [4].

`ClC1=C(Cl)C2(Cl)C3C(Cl)C(Cl)CC3C1(Cl)C2(Cl)Cl` (stereo not drawn): the result in assay [2] and in assay [4] was inactive.

For `CC(C)(C)OOC(C)(C)C`, the result (with CDK2 (gene 1017); in assay [7]; in assay [2]; in [5]) was inactive.

In the case of `c1ccc2c(c1)Nc1ccccc1S2`, the molecule was classed as inactive in [8].

Regarding `Cc1ccc2c(c1N)C(=O)c1ccccc1C2=O`, the AC50 in assay [5] is 19.2 µM (active).

Turning to `O=c1ssc(Cl)c1Cl`, the concentration at half-maximal activity (AC50) in assay [1] was 6.98 µM (active).

Take `CC(C)Nc1ccc(Nc2ccccc2)cc1`: the AC50 in assay [1] was 2.71 µM (active). For the same molecule, in [5], the call was inactive.

Regarding `Nc1ccc(Cl)cc1`, in [5], the molecule was called inactive.

With `CCCCN(CCCC)SN(C)C(=O)Oc1cccc2c1OC(C)(C)C2`, the call in assay [3] was inactive.

With `CCOP(=S)(S)OCC`, the AC50 in [1] was 19.9 µM (active).

For `Cc1ccc(O)cc1C`, the molecule was called inactive in assay [6] and in assay [2].

On to `Nc1ccc2ccccc2c1`, for which the AC50 in assay [3] was 13.7 µM (active).

With `c1ccc(OP(Oc2ccccc2)Oc2ccccc2)cc1`, the molecule was called inactive in [6]. For the same molecule, the AC50 in assay [8] is 37 µM (active).

For `CCOS(=O)(=O)OCC`, in assay [6], the result was inactive.

In the case of `CSC(C)(C)C=NO`, the call in assay [7] and in assay [4] was inactive.

For the molecule `CCC(C)(C)c1ccc(O)cc1`, the molecule was classed as inactive in assay [7].

`CC1(C)CN=C(NN=C(/C=C/c2ccc(C(F)(F)F)cc2)/C=C/c2ccc(C(F)(F)F)cc2)NC1`: in assay [4], the AC50 was 13.6 µM (active).

With `CCNc1nc(Cl)nc(NC(C)(C)C)n1`, the outcome in [3] and in [4] was inactive.

`Cc1ccc([N+](=O)[O-])cc1C`: the molecule was called inactive in assay [9].

For `O=P(Oc1ccccc1)(Oc1ccccc1)Oc1ccccc1`, the molecule was called inactive in assay [9].

Take `CCCCN(CCCC)N=O`: the result in [4] was inactive.

Broadly, the AC50 is the midpoint of the concentration-response curve, whichever way the signal moves.

For the origin of these results see PubChem BioAssay (EPA / NIEHS).
